Measured values taken from PubChem BioAssay (EPA / NIEHS).
Records with an inconclusive call do not appear. The source made the active and inactive calls. The calls were made as follows: active = hit-call score of the fitted dose curve at least 0.9, where 1 is the maximum; inconclusive = response in the unintended direction; inactive = score below 0.9.

assay: ACEA_ER_AUC_viability: ACEA Biosciences xCELLigence Real-Time Cell Analysis on Estrogen Receptor Agonism for Viability (AID 2283782);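 also: continuous compound exposure with impedance area under curve over 80 h; hit means loss of impedance signal meaning reduced cell growth or viability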
Summary of the method: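 T47D cells preconditioned in phenol red-free RPMI with charcoal-stripped FBS, then dosed with 8-point 1:4 series from 100 uM (up to 0.5% DMSO). Impedance monitored up to ~80 h; area-under-curve loss versus DMSO taken as viability.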

SMILES | outcome | AC50
Cc1ccc(C(=O)Cl)cc1 | inactive | –
COP(=O)(O)OC | inactive | –
CC1=C(C(=O)Nc2ccccc2)S(=O)(=O)CCO1 | – | 28.6 µM (active)
O=C(O)C(F)(F)OC(F)(F)C(F)(F)OC(F)(F)F | inactive | –
CC(O)C(F)(F)C(F)(F)F (stereo not given) | inactive | –
N#Cc1c(-c2ccc(Cl)cc2)[nH]c(C(F)(F)F)c1Br | – | 6.72 µM (active)
FC(F)(F)C(F)(C(F)(F)F)C(F)(F)C(F)(F)CC1CO1 (stereo not given) | inactive | –
N#C/C=C/c1ccccc1 | – | 50 µM (active)
COP(N)(=S)OC | – | 32.4 µM (active)
OCC(F)(F)OC(F)(F)C(F)(F)OC(F)(F)C(F)(F)OC(F)(F)CO | – | 137 µM (active)
CCN(CC)C1CCCCC1 | inactive | –
CC(C)(C)OOC(C)(C)C | inactive | –
C=CC(=O)OCC(CC)(COC(=O)C=C)COC(=O)C=C | – | 10.1 µM (active)
NNC(N)=S | inactive | –
Cn1[nH]nnc1=S | inactive | –
C/C(=N\NC(=O)Nc1cc(F)cc(F)c1)c1ncccc1C(=O)O | inactive | –
CC(C)Nc1ccc(Nc2ccccc2)cc1 | – | 18 µM (active)
O=S(=O)(F)C(F)(F)C(F)(F)C(F)(F)C(F)(F)C(F)(F)C(F)(F)C(F)(F)C(F)(F)F | inactive | –
CCOP(=S)(OCC)SCS(=O)(=O)CC | inactive | –
Cc1ccc2c(c1N)C(=O)c1ccccc1C2=O | inactive | –
COP(=O)(CCC(=O)NCO)OC | – | 56.8 µM (active)
CC(O)C#N (stereo not given) | – | 50 µM (active)
CNC(=O)Oc1ccc(N(C)C)c(C)c1 | – | 39.7 µM (active)
CCOP(=O)(O)C(N)=O | inactive | –
Nc1ccc([N+](=O)[O-])cc1Cl | inactive | –
